Hits are enriched below; roughly 4.6% of the tested compounds scored in any of these assays.
HSF1 activator – increases HSF-1 driven luciferase reporter signal | NIH3T3-HGL HSF-1 luciferase reporter, MG132, 8 h; 100% = twice DMSO control signal | activation, % at 9 µM | 300,000 compounds, 1.7% hits | AID 504408;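 active means mean replicate activation of at least 50% with a set share of replicates each reaching 50%; inconclusive means only one of those two conditions met; inactive means mean below 50% and too few replicates reaching it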;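 further: 0% = median of the neutral control wells and 100% = twice that signal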
FXN GAA850 act – frataxin GAA850 promoter activation; AID 540364; HEK293 lucGAA850 FXN promoter luciferase reporter, 24 h; percent of 10 µM SAHA response; activation, % at 6 µM; 360,000 compounds, 0.56% hits;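 active means activation above the average of all compounds screened plus 3 SD, cutoff fixed separately per campaign, cut at about 7.5% in these data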;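 further: 0% = DMSO wells and 100% = 10 µM SAHA wells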
AHR act – activates the human aryl hydrocarbon receptor | P35869 | AHR-responsive luciferase reporter cells, luminescence | activation, % at 5 µM | 320,000 compounds, 2.5% hits | AID 2796; in the data active means activation above about 47%;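 further: 0% = vehicle wells and 100% = reference agonist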
HSF1 inh – HSF1 inhibition; AID 2098; activity change, negative = inhibition, % at 7.5 µM (by protocol); 300,000 compounds, 0.77% hits; NIH3T3-HGL HSE-luciferase, MG132-induced, luminescence 8 h; active compounds read low;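 active means more than half of replicate wells show activity change below -50%, luminescence cut by over half; inconclusive means some wells, but at most half, below -50%; inactive means no replicate well below -50%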;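 further: luciferase reports HSF-1 transcriptional activity via heat shock element; 0% = median of DMSO wells and -100% = zero luminescence signal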
* = called active by the depositor; ? = inconclusive; · = no result shown.

SMILES	HSF1 activator	FXN GAA850 act	AHR act	HSF1 inh
CCOC(=O)N1CCN(C(=O)c2cccn3c(=O)c4cc(Cl)ccc4nc23)CC1	-13	-1	91*	2
Cc1c(/C=N/NC(=O)c2ccccc2O)c2ccccn2c1C(=O)c1ccc(F)cc1	0	1	53*	0
CCCCOc1ccc(Br)cc1/C(C)=N/NC1=NCCN1	-29	-4	57*	-32
C=CCN1C(=O)NC(c2ccccc2)(C(F)(F)F)S/C1=C(\C#N)c1nnc(N2CCOCC2)n1-c1ccccc1 (centres undefined)	83*	2	-1	37
CCOC(=O)NCc1ccccc1	24	-1	1	5
COc1ccc(-c2nc3cnccn3c2Nc2ccc(C)cc2)cc1	10	4	65*	14
CN(Cc1cn(C)nc1-c1cccc(Cl)c1)CC1CCCCO1 (centres undefined)	3	4	5	-5
CC(=O)c1c(CSc2ccccc2)oc2ccc(O)c(CN(C)C)c12	-15	-1	1	-8
O=c1c2ccccc2nc(/C=C/c2ccccc2)n1CCc1ccccc1	11	0	9	7
Cc1nn(-c2nc3ccccc3[nH]2)c(=O)c2ccccc12	-85	-15	20	-81*
O=C(Nc1cccc(-c2nc3ccccc3s2)c1)c1cccs1	35	4	46	12
COc1ccc(-c2cc(C(F)(F)F)c3c(n2)sc2c(O)cc(=O)[nH]c23)c(OC)c1	-2	3	70*	-6
Cc1cc[n+](CC(=O)c2cccs2)cc1	-18	2	0	-4
CCn1c(CNc2ccc(Cl)cc2)nnc1SCC(=O)NCc1ccccc1	60*	0	22	44
COc1cccc(C(=O)NCCS(=O)(=O)NCCc2ccccc2)c1	59*	1	6	34
COc1cc(N)ccc1C(=O)O	-62	-1	1	-60*
COc1ccc(C(=O)/C=C/c2cc(C(=O)O)cc3c2OCOC3)c(O)c1	95*	2	-2	70
Cc1c(C(=O)Nc2nccs2)oc2ccccc12	·	5	·	·
COc1ccc(OC)c(N=C2SCCCN2C(=O)c2ccc(N3C(=O)CCC3=O)cc2)c1	-76	·	-1	-68*
Cc1ccnc(NC(=O)c2oc3ccccc3c2C)c1	25	3	44	12
CC1CC1c1ccc(/C=C(\C#N)C(=O)Nc2cc(Cl)ccc2Cl)o1 (centres undefined)	4	0	60*	-6
Clc1ccc(-c2nnc3sc(-c4ccc(Br)o4)nn23)cc1	·	2	61*	·
CCc1ccc2c(CN3CCc4cc(OC)c(OC)cc4C3)cc(=O)oc2c1	38	0	74*	2
COc1ccc(C2=NS(=O)(=O)N(C)C(C(=O)N3CCOCC3)=C2)cc1	8	2	-1	-8
CCc1ccccc1N1CC(C(=O)Nc2cc(S(=O)(=O)N3CCCC3)ccc2Cl)CC1=O (centres undefined)	·	3	2	·
SMILES	HSF1 activator	FXN GAA850 act	AHR act	HSF1 inh
Cc1ccc(C)c(C(=O)CSc2nnnn2C(C)C)c1	13	0	5	11
CCc1ccc(OCC(=O)NC(=S)Nc2ccc(F)cc2)c(Br)c1	-4	0	0	-2
CCOC(=O)c1c(C)[nH]c(C)c1C(=O)CSc1nnc(-c2ccc(OC(F)F)cc2)o1	-8	-1	43	-8
CC(C)(C)OC(=O)N1CCN(C(=O)c2[nH]cnc2C(=O)NCc2ccccc2)CC1	·	1	0	·
C=CCN1C(c2cccc(C(F)(F)F)c2)=CS/C1=C(\C#N)c1nnc(N2CCOCC2)n1-c1ccccc1	·	4	·	·
O=C(Nc1ccccc1Cl)c1ccc(Cl)cc1Cl	21	3	-1	16
CCCOc1ccc(-c2nc(OC)c3ccccc3n2)cc1	35	4	77*	13
c1ccc(-c2cc(-c3nc4ccccc4[nH]3)c3ccccc3n2)cc1	4	3	52*	-2
CCCCCCOc1ccc(/C=N/NC(=O)C2CC2)cc1	·	1	·	·
COc1ccc(C(=O)N2CCN=C2SCc2cccnc2)cc1OC	-75	3	11	-66*
Cc1nc2nc(-c3ccccc3)nn2c(C)c1Cl	22	6	55*	1
CC[C@@]1(C(=O)OC)N[C@H](CN(C)S(=O)(=O)c2ccc(C(C)(C)C)cc2)[C@@H]2C(=O)N(Cc3ccccc3)C(=O)[C@@H]21	·	4	-2	·
COc1ccc(-c2ccc(C#N)c(SCC(=O)Nc3sc4c(c3C#N)CCC4)n2)cc1OC	53*	2	0	37
Cc1ccc(C2=C(O)c3ccccc3C(=O)C2=O)cc1	2	0	5	7
CCOC(=O)C(=Cc1cc(=O)c(OC)co1)C(=O)OCC	94*	-15	·	80
CCC/C(=N\NC(=O)c1csc(C)c1C)c1cccs1	-7	2	25	1

Source: PubChem BioAssay
